Test results reported in the supplement of paper PMC10338343.
± gives the standard deviation. The full ranking holds about 3,700 sequences; the median of “pre-steady-state target cleavage rate” is about 0.02, and the highest 2% start at about 0.23. This is one part of a sample in which the highest values are shown more often than they occur.

test system: MILI (PIWIL2) piRISC loaded with Kctd7 piRNA (26 nt); assay: pre-steady-state target cleavage rate (min^-1); MIWI and MILI are mouse PIWI proteins and EfPiwi is from a freshwater sponge; tags in brackets are library labels; higher = faster piRNA-guided slicing of the target; settings: guide: Kctd7 piRNA 5'p-UGUUAAUCUCUCAGAGAAGGUGACAG; auxiliary factor: 500 nM mouse GTSF1
Experimental: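 Cleave-'n-Seq: a library of target RNAs (target site embedded in constant flanks, ACAGCATTCCGCGTTAGTGATATCCG... 5' flank; DNA-blocked outside the site) at 0.1 nM was incubated with 1 nM active mouse MILI or MIWI piRISC (synthetic 5'-monophosphorylated piRNA guide) with or without 500 nM mouse GTSF1 at 33 °C for 1 min to 16 h. Uncleaved targets were sequenced and normalised to non-target controls, and the pooled three trials were fitted to a burst-and-steady-state model to give the pre-steady-state cleavage rate (min^-1; k3 is constrained to at most 1e-4). Sequence is the target site only; target names encode pairing extent (gX:gY) and contiguous / 1-mismatch / 2-mismatch / bulge geometry. Fits with R² ≤ 0 are excluded.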

| Sequence | pre-steady-state target cleavage rate |
| --- | --- |
| UAGUCUGUCACCUUCUCUGAGAGAUAACA | 0.0928 ± 0.025 |
| UAGUGACAGUCCUUCUCUGAGAGAUUACCA | 0.00831 ± 0.0032 |
| UAGUGUGUCACCUUCUCUGAGAGAUUUAACA | 0.391 ± 0.052 |
| UAGUGAGUCACCUUCUCUGAGAGAUGUAACA | 0.312 ± 0.047 |
| UAGUGAGGUCACCUUCUCUGAGAGAUUAACA | 0.242 ± 0.016 |
| UAGUGACUCAGCUUGUCUGAGAGAUUAACA | 0.112 ± 0.0088 |
| UAGUGUGUCUCCUUCUCUGAGACAUUAACA | 0.00482 ± 0.0038 |
| UAGUGACAGACCUUCUCUGAGAAAUUAACA | 0.0522 ± 0.015 |
| UAGUGACUCACCUUCUCUGAGAGUUAAACA | 0.0666 ± 0.014 |
| UAGUGUGUCACCUUCUCUGAGAGAUUCAACA | 0.219 ± 0.038 |
| UAGUCUGUCACCUUCUCUGAGAGGUUAACA | 0.198 ± 0.025 |
| UAGUGUGACACCUUCUGUGAGAGAUUAACA | 0.123 ± 0.015 |
| UAGUCUGUCACCUUCUCUGAGAGAGUUAACA | 0.297 ± 0.035 |
| UAGUCUGUCACCUUCUCUGAGAGAUUGAACA | 0.214 ± 0.029 |
| UAGUGAGUCACCUUCUCUGAGAGAUAAAGA | 0.00919 ± 0.0072 |
| UAGUGAGUCACCUUCUCUGAGAGGUUAACA | 0.142 ± 0.019 |
| UAGUGACACACCUUCUCUGAGAAAUUAACA | 0.219 ± 0.035 |
| UAGUCUGUCACCUCUCUGAGAGAUUAACA | 0.208 ± 0.018 |
| UAGUGAGUCACCUUCUCUGAGAGAUAAACA | 0.249 ± 0.052 |
| UAGUCUGUCACCUUCUCUAAGAGAUUAACA | 0.138 ± 0.0097 |
| UAGUCUGUCACCUUCUCUGAGAGUAAAACA | 0.0676 ± 0.024 |
| UAGUGACUCAUCCUUCUCUGAGAGAUUAACA | 0.0582 ± 0.0061 |
| UAGUGAGUCACCUUCUCUGAGAGUUUAUGA | 0.275 ± 0.092 |
| UAGUGUGUCACCUUCUCGGAGAGAUUAACA | 0.153 ± 0.017 |
| UAGUGUCAGACCUUCUCUGAGAGAUUAACA | 0.108 ± 0.012 |

| Sequence | pre-steady-state target cleavage rate |
| --- | --- |
| UAGUGUGUCACCUUCUCUGAGAGAUAUUCA | 0.143 ± 0.047 |
| UAGUCUGUCACCUUCUCUGAGAGAUUAACA [g2:g26:cont:t1A] | 0.22 ± 0.013 |
| UAGUGAGUCACCUUCUCAGAGAGAUUAACA | 0.173 ± 0.022 |
| UAGUGAGUCACCUUCUCUGAGAGAUUAACA [g2:g24:cont:t1A] | 0.25 ± 0.021 |
| UAGUCUGUCACCUUCUCUGAGAGAUUAACC [g2:g26:cont:t1C] | 0.173 ± 0.013 |
| UAGUGUGUGCACCUUCUCUGAGAGAUUAACA | 0.195 ± 0.021 |
| UAGUGACACACCUUCUCUGAGAGAUUAUGA | 0.0394 ± 0.012 |
| UAGUGUGUCACCGUCUCUGAGAGAUUAACA | 0.113 ± 0.012 |
| UAGUGAGUCACCUUGCUCUGAGAGAUUAACA | 0.351 ± 0.077 |
| UAGUGACACACCUUCUCUCAGACAUUAACA | 0.0383 ± 0.011 |
| UAGUGAGUCACCUUCUCUCUGAGAUUAACA | 0.0118 ± 0.0043 |
| UAGUGACACACCUUGUCUGAGACAUUAACA | 0.0978 ± 0.026 |
| UAGUGAGUACACCUUCUCUGAGAGAUUAACA | 0.237 ± 0.019 |
| UAGUCAGUCACCUUCUCUGAGAGAUUAAGA | 0.135 ± 0.024 |
| UAGUCUGUCACCUUCUCUGAGAGAUUGACA | 0.246 ± 0.044 |
| UAGUGAGUCACCUUCCCUGAGAGAUUAACA | 0.394 ± 0.074 |
| UAGUGACAGUGCUUCUCUGAGAGAUUAUCA | 0.00765 ± 0.0025 |
| UAGUGACACACCAUCUCUGAGAGAUUAUGA | 0.00752 ± 0.0041 |
| UAGUCUGUCACCUUCUCUGAGAGAUUAACG [g2:g26:cont:t1G] | 0.196 ± 0.011 |
| UAGUGACACACCUUCUCUGAGAGAUAUUCA | 0.0197 ± 0.0083 |
| UAGUGUGUCACCUUCUCUGAGAGUUAAACA | 0.146 ± 0.049 |
| UAGUGACAGUGGAAGUCUGAGAGUUAAACA | < 0.0001 |
| UAGUGUGUCACCUUCUCUGAGAGAUUAACCA | 0.236 ± 0.021 |
| UAGUGACAGACGUUCUCUCAGAGAUUAACA | 0.0137 ± 0.0054 |
| UAGUGACUCACCUUCUCUGAGAGAUUUUCA | 0.0728 ± 0.019 |

| Sequence | pre-steady-state target cleavage rate |
| --- | --- |
| UAGUGUGUCACCUUCGUCUGAGAGAUUAACA | 0.088 ± 0.012 |
| UAGUGACACACCUUCUCUGAGAGAUUCAACA | 0.244 ± 0.061 |
| UAGUGUGUCACCUUCUCUGAGAGAUUAAUCA | 0.18 ± 0.032 |
| UAGUGACACACCUUCUCUGAGAGAUUUUCA | 0.064 ± 0.02 |
| UAGUGUCUCACCUUCUCUGAGAGUUUAACA | 0.286 ± 0.038 |
| UAGUGACAGACCUUCUCUGAGAGAUUCAACA | 0.177 ± 0.04 |
| UAGUGACAGACCUUAUCUGAGAGAUUAACA | 0.0894 ± 0.017 |
| UAGUCUGUCACCUUCUCUGAGAAUUAACA | 0.0747 ± 0.031 |
| UAGUGAGUGACCUUCUCUGAGAGAUUAACA | 0.157 ± 0.0097 |
| UAGUGUGUCACCUUCUCUGAGAGAAUUAACA | 0.277 ± 0.048 |
| UAGUGAGUCACCUUCUCUGAGAGAUUAACCA | 0.219 ± 0.017 |
| UAGUCUCUCACCUUCUCUGAGAGAUAAACA | 0.0206 ± 0.0076 |
| UAGUCUGACACCUUCUCUGAGAGUUUAACA | 0.109 ± 0.016 |
| UAGUCUGUCACCUUCUCUGAGAGAUUCAACA | 0.324 ± 0.061 |
| UAGUGACACAACCUUCUCUGAGAGAUUAACA | 0.155 ± 0.018 |
| UAGUGACAGUCCUUCUCUGAGGAGAUUAACA | 0.00431 ± 0.0026 |
| UAGUGAGUCACCUUCUCUGAGAUAUUAACA | 0.115 ± 0.017 |
| UAGUGAGUCACCUUCUCUGAGAGAUUAACC [g2:g24:cont:t1C] | 0.192 ± 0.018 |
| UAGUGUGUCACCUACUCUGAGAGAUUAUCA | 0.239 ± 0.049 |
| UAGUCACACACCUUCUCUGAGAGAUUAACA | 0.168 ± 0.011 |
| UAGUCUGUCACCUUCUCUGAGAGUAUAACA | 0.122 ± 0.022 |
| UAGUGACAGUCCUUGUGUGAGAGAUUAACA | 0.0291 ± 0.0078 |
| UAGUGUGUCACCUUCUCUGAGAGAGUUAACA | 0.259 ± 0.046 |
| UAGUGUGUCACCUACUCUGAGAGAUUUACA | 0.25 ± 0.052 |
